From PubChem
Cycloheximide cs = counter-screen for Shiga toxin inhibitors: cycloheximide protein synthesis inhibition; cell reporter, cycloheximide protein synthesis inhibition counterscreen; max response, %; 300,000 compounds, 12% hits; in the data active means max response mostly above about 13%, no sharp cut-off; inactive means mostly below about 14%; further: read at 38.3 µM for the half of the compounds with a filed dose; 0% is about no effect
Shiga inhibitor = inhibitors of Shiga toxin in Vero cells. 290,000 compounds, 9.2% hits. inhibition, % at 38.7 µM. Vero cells, Shiga toxin protein synthesis inhibition reporter; in the data active means inhibition mostly above about 28%, no sharp cut-off; inactive means mostly below about 43%; further: 0% is about no effect
SARS PLpro yeast = inhibitors of SARS-CoV papain-like protease in yeast; Potency, µM (doses to about 32.9 µM), inactives show at the top dose activity, positive = growth rescue, most hits filed as activators; 330,000 compounds, 0.19% hits; S. cerevisiae expressing SARS-CoV PLpro, growth rescue; AID 485353; further: potency means the concentration at half of the fitted maximal effect; 0% is about no effect; nearly all actives have a fitted effect of over 55% in size
NS1 inh = blocks influenza NS1 protein function. 270,000 compounds, 0.4% hits. AID 2326. Potency, µM (top dose mostly 46.1 µM), for the others: top-dose activity, positive = more growth; further: potency means the concentration at half of the fitted maximal effect; actives are rising curves; nearly all actives have a fitted effect of over 50% in size
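S. cerevisiae expressing influenza A NS1, grown in glucose, washed, then diluted 1:100 into pH 6.0 -URA galactose medium with 23 nl compound. Growth recovery read as OD600; NS1-free strain serves as control.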
* = called active by the depositor; ? = inconclusive; · = no result shown. Only some compounds are listed: those with a hit (about 12% of all), similar ones and a draw of the others. Unless noted, the call rests on the fitted dose curve.

SMILES | Cycloheximide cs | Shiga inhibitor | SARS PLpro yeast | NS1 inh
COc1ccccc1-c1noc(-c2ccncc2)n1 | 26.8* | 63.8* | -5.4% | -2.9%
COc1ccc(S(=O)(=O)N2Cc3ccccc3CC2C(=O)N2CCOCC2)cc1OC (stereo not given) | 0.7 | -2.7 | 0.8% | 4.2%
CC(C)NC(=O)CSc1nnc(-c2ccc(C(C)(C)C)cc2)n1C | 14.3 | 16.1 | 6.4% | -0.7%
CN(C)CCCNc1ncnc2c1cnn2-c1ccccc1 | 49.0* | 71.7* | 0.9% | -5.3%
COc1cccc(/C=N/NC(=O)c2c(-c3ccccc3)noc2C)c1O | -0.8 | -8.1 | -1.0% | -64.8%
Cn1c(CNC(=O)c2ccco2)nnc1SCC(=O)c1ccc(Br)cc1 | -12.2 | 17.8 | 0.8% | 4.0%
CSc1ccccc1NC(=O)Nc1ccccc1Cl | 23.7* | 37.8 | -1.6% | -6.1%
Nc1sc(-c2ccccc2)cc1C(=O)N/N=C/c1ccc(Cl)cc1 | 8.9 | 34.0* | -3.5% | 3.4%
O=C(N/N=C/c1ccco1)c1cc(-c2cccc3ccccc23)n[nH]1 | 26.3* | 58.0* | -19.8% | -51.9%
O=C(Cc1ccccc1)Nc1nnc(-c2ccccc2)o1 | -1.2 | 15.3 | 3.2% | -0.7%
CCS(=O)(=O)N1Cc2ccccc2CC1C(=O)Nc1nc(C)cs1 (stereo not given) | 42.5* | 84.9* | -1.9% | 2.6%
COc1ccc(CCNC(=O)/C=C/c2ccco2)cc1 | -2.9 | 18.2 | 0.4% | 3.1%
COc1cccc(C(=O)Nc2nnc(-c3ccccc3)s2)c1 | 33.5* | 112.2* | -1.2% | -5.5%
O=C(O)c1ccc(NC(=O)c2ccco2)c(NC(=O)c2ccco2)c1 | 0.7 | 9.7 | 1.2% | -4.5%
Cc1oc(CC(C)C)cc1C(=O)Nc1ccc(C(=O)O)cc1 | 56.9* | 43.4 | ? | -133.7%
COc1ccc(/C(N)=N/OC(=O)/C=C/c2ccccc2)cc1 | 18.8 | 30.3 | -9.6% | ·
C=CCN1C(=O)NC(=O)/C(=C/C=C/c2ccccc2)C1=O | 17.2 | 37.5 | -2.3% | ·
CCCNC(=O)Cc1c(C)oc2ccccc12 | 1.3 | -12.6 | -3.1% | 2.3%
CCn1c(SCc2ccc(C(=O)Nc3nccs3)cc2)nnc1-c1ccc(NC(C)=O)cc1 | 7.7 | -3.1 | 8.5% | 24.4%
COc1cc(OC)cc(C(=O)OCCNC(=O)Cn2cnc3c2c(=O)n(C)c(=O)n3C)c1 | 1.0 | 6.9 | 0.8% | 3.1%
COc1cccc(-c2csc(N3CCN(C(=O)Nc4ccc(Cl)cc4)CC3)n2)c1 | 28.4* | 45.3* | -4.3% | -42.0%
N#Cc1ccc(C(=O)OCC(=O)N2CCCC2)cc1 | 4.0 | 3.0 | 1.8% | 10.5%
Cc1ccc(O)c(-c2cc(C(F)(F)C(F)F)[nH]n2)c1 | 18.6* | 47.0 | -11.8% | -98.1%
